Records with an inconclusive call do not appear. A number with no mark means an inactive call. Activity calls are given as the source filed them. Calls come from the whole dose curve; as a rule, active = well fitted cell-killing curve with a large enough effect in the repeat runs; inconclusive = weak or mixed curves, or effect the other way; inactive = flat fitted curve, though single readings scatter.
assay: qHTS RealTime-Glo MT Cell Viability Assay in HEK293 cells - 16 hour (AID 1224872); settings: RealTime-Glo luminescence; series mostly up to 76.8 µM; activity change, negative = cytotoxicity: at the top concentration; note: nearly all actives have a fitted effect of over 50% in size; for activity change, negative = cytotoxicity: top concentration of the series differs between compounds
Source text: National Center for Advancing Translational Sciences [NCATS]
NIH Chemical Genomics Center [NCGC]
U.S. Environmental Protection Agency [EPA]
National Institutes of Environmental Health Sciences [NIEHS]
National Toxicology Program [NTP]
U.S. Food and Drug Administration [FDA]
Measure of cell viability is critical in the cell-base assay. Analysis of cell viability is necessary for the characterization of cell responses to cytotoxic drugs and environmental stress. A RealTime-Glo MT Cell Viability Assay to monitor cell viability in real time of continues cell culture during 40 hours of compound treatment was used to screen Tox21 10K library compounds in Hek293 cells. The RealTime-Glo MT Cell Viability Assay is a nonlytic, homogeneous, bioluminescent method to measure cell viability in real time using a simple, plate-based method. The assay involves adding NanoLuc luciferase and a cell-permeant prosubstrate to cells in culture. Viable cells reduce the proprietary prosubstrate to generate a substrate for NanoLuc luciferase. This substrate diffuses from cells into the surrounding culture medium, where it is rapidly used by the NanoLuc Enzyme to produce a luminescent signal. The signal correlates with the number of viable cells, making the assay well suited for cytotoxicity studies.
Tox21 Assay Protocol Summary:
The mixture of Hek293 cell suspension and reagents were dispensed at 600cells/6 ul/well in 1536-well tissue culture treated black solid bottom plates using a Multidrop dispenser. After the assay plates were incubated at a 37 C/5% CO2 incubator for 5 hours, 23 nL of compounds dissolved in DMSO, positive and negative controls was transferred to the assay plate by a pintool work station. The plates were incubated at 37 C for 40 hours. The luminescence intensity were measured at 0h, 8h, 16h, 24h, 32h and 40h time points using ViewLux plate reader during compound treatment.
% is set by controls: 0 for no effect and ±100 for the full control effect; potency is the fitted concentration of half-maximal effect.

Structure (SMILES) | activity change, negative = cytotoxicity | Potency
COc1ccc(CN(CCN(C)C)c2ncccn2)cc1 | -0.105% [at 35.3 µM] | –
CCC(=O)O[C@]1(C(=O)COC)[C@@H](C)C[C@H]2[C@@H]3CCC4=CC(=O)C=C[C@]4(C)C3(F)[C@@H](O)C[C@@]21C (stereo not given in full) | -0.763% [at 35.3 µM] | –
OCCCO | 11.3% | –
CC(C)(O)C(=O)O | 9.12% | –
CC(C)Oc1ccccc1O | 5.16% | –
[O-][n+]1ccc(Cl)cc1 | 11.4% | –
O=C(c1ccco1)N1CCNCC1 | 3.78% [at 35.3 µM] | –
C1=COCCC1 | 0.436% | –
CCC(C(=O)O)c1ccc(N2Cc3ccccc3C2=O)cc1 (stereo not given) | 0.335% [at 35.3 µM] | –
CC1=C(C)C(=O)C(CCCCC#CCCCC#CCO)=C(C)C1=O | – | 0.601 µM (active)
CCOc1cc(OCC)c(C(C)=O)cc1OCC | – | 19.2 µM (active)
O=C(O)c1ccccc1[N+](=O)[O-] | 21.8% | –
C=CC(=O)NC(C)(C)C | 1.72% | –
Oc1ccc(CCNCCCCCCNCCc2ccccc2)cc1O | – | 23.9 µM (active)
CCCCCCCCCCCCN1CCOCC1 | 14.1% | –
Nc1ncnc2c1ncn2[C@@H]1O[C@H](CO)[C@@H](O)[C@H]1O | 7.97% [at 35.3 µM] | –
COc1ccc(C(=O)Nc2ccccc2)cc1[N+](=O)[O-] | – | 24.7 µM (active)
O=c1[nH][nH]c2ccccc12 | -14.5% | –
CC(C)=CCCC(C)C=O (stereo not given) | 6.57% | –
FC(F)(Cl)C(F)(Cl)Cl | 7.38% | –

Structure (SMILES) | activity change, negative = cytotoxicity | Potency
CC(=O)S[C@H](C(=O)N[C@H]1Cc2ccccc2[C@H]2CCC[C@@H](C(=O)O)N2C1=O)C(C)C | 15.1% | –
CCCC(=O)OCc1ccccc1 | 3.41% | –
CCC(CC)C(=O)O | 15% | –
Cc1ccc(Cl)c(OCC(O)CNC(C)(C)C)c1 (stereo not given) | -5.61% [at 35.3 µM] | –
Nc1ccc(F)cc1F | -20.9% | –
COc1ccc(/C=C/S(=O)(=O)NC(=O)c2ccc(C)cc2Cl)cc1 | -4.17% | –
Nc1cccc2c(=O)[nH][nH]c(=O)c12 | -15.2% | –
CC(C)(C(=O)O)c1ccc(C(O)CCCN2CCC(C(O)(c3ccccc3)c3ccccc3)CC2)cc1 (stereo not given) | 0.111% [at 35.3 µM] | –
CCC1=C(C)CN(C(=O)NCCc2ccc(S(=O)(=O)NC(=O)NC3CCC(C)CC3)cc2)C1=O (stereo not given) | -15.4% [at 35.3 µM] | –
CCc1ccc(C(=O)C(C)CN2CCCCC2)cc1 (stereo not given) | 0.135% [at 35.3 µM] | –
N#CCCCC(C#N)CCC#N (stereo not given) | 13% | –
c1ccc(CCNc2nc(-c3ccccc3)cs2)cc1 | -10.1% [at 35.3 µM] | –
CCOc1ccc2c(c1)C(C)CC(C)(C)N2 (stereo not given) | -4.88% | –
O=C(O)c1ccc2c(c1)nc(C(=O)NC1CCN(C3CC3)CC1)n2Cc1cc(-c2ccc(Cl)s2)on1 | 7.22% [at 15.8 µM] | –
CCc1c(C)[nH]c2c1C(=O)C(CN1CCOCC1)CC2 (stereo not given) | 1.44% [at 35.3 µM] | –
O=C(O)c1cccc(C(=O)O)c1C(=O)O | -2.1% | –
CCCCOc1ccc(N)cc1 | -0.675% | –
CCOC(=O)CC(O)(CC(=O)OCC)C(=O)OCC | 18.3% | –
O=[N+]([O-])c1cccc(I)c1 | 0.0549% | –
C=CCCC | -4.03% | –

Source: PubChem BioAssay (Tox21)
